The structures appear in SMILES notation. Records with an inconclusive call do not appear. Active and inactive are the calls of the source. How the source made its calls, unless noted: active means hit-call score of the fitted dose curve at least 0.9, where 1 is the maximum; inactive means score below 0.9.

The target in assay [1] is Peroxisome proliferator-activated receptor gamma (Homo sapiens) (UniProt P37231). As to the kind of experiment: OT_PPARg_PPARgSRC1_0480: Odyssey Thera (OT) 8-hour Protein-Complementation Assay for Peroxisome Proliferator-activated Receptor Gamma / SRC-1 Co-activator (AID 2283387; active means hit-call score of the fitted dose curve at least 0.9, where 1 is the maximum;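 further: nuclear to cytoplasmic split Venus YFP fluorescence ratio reporting PPARg SRC-1 interaction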). Put shortly:
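Read-out: 488 nm N/C fluorescence ratio from complemented Venus YFP fragments, ≥350 cells per image, gain-of-signal fitted against DMSO baseline. Fusions of PPARg/SRC-1 with IFP1/IFP2 expressed transiently in HEK293T; compounds applied 8 h.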

For assay [2] the target is unchanged. As to the kind of experiment: OT_PPARg_PPARgSRC1_1440: Odyssey Thera (OT) 24-hour Protein-Complementation Assay for Peroxisome Proliferator-activated Receptor Gamma/ SRC-1 Co-activator (AID 2283388; active means hit-call score of the fitted dose curve at least 0.9, where 1 is the maximum;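 further: nuclear to cytoplasmic ratio of reconstituted Venus YFP fluorescence in fixed imaged cells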). Put shortly:
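Cells carrying the PPARg/SRC-1 fragment-complementation reporter receive compound for 24 hours, are fixed and counterstained with Draq5, then imaged. Increased nuclear relative to cytoplasmic YFP fluorescence above DMSO baseline indicates binding activity.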

Read-out in assay [3]: Tumor necrosis factor receptor superfamily member 6 (Homo sapiens) (UniProt P25445)
As to the kind of experiment: LTEA_HepaRG_FAS: Life Technologies and Expression Analysis (LTEA) Assay for Fas cell surface death receptor (FAS) using HepaRG (AID 2283447). The note with it: mRNA level, 48 h; actives raise or lower the signal. Put shortly: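 Differentiated HepaRG cells in serum-free induction medium were exposed 48 h to 8 half-log concentrations up to 100 uM in 0.5% DMSO, in duplicate. FAS mRNA was measured by qRT-PCR normalised to ACTB, GAPDH and POLR2A; bidirectional fit versus DMSO.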

Read-out in assay [4]: Fatty acid synthase (Homo sapiens) (UniProt P49327)
As to the kind of experiment: LTEA_HepaRG_FASN: Life Technologies and Expression Analysis (LTEA) Assay for Fatty Acid Synthase (FASN) using HepaRG (AID 2283448).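 On AC50: differentiated human HepaRG liver cells in serum-free induction medium.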 Particulars: mRNA level, 48 h; actives raise or lower the signal. Put shortly:
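Transcript-level assay: HepaRG liver cells are treated for 48 h across an eight-point range topping at 100 uM, and FASN mRNA, normalized to three housekeeping genes, is compared with DMSO controls in both directions.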

Read-out in assay [5]: Cyclin Dependent Kinase Inhibitor 1A (CDKN1A), CDKN1A (gene 1026)
As to the kind of experiment: LTEA_HepaRG_CDKN1A: Life Technologies and Expression Analysis (LTEA) Assay for Cyclin Dependent Kinase Inhibitor 1A (CDKN1A) using HepaRG (AID 2283450). The note with it: mRNA level, 48 h; actives raise or lower the signal. Put shortly: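 Gain or loss of CDKN1A transcript is scored by bidirectional fitting against 0.5% DMSO vehicle. Human HepaRG cultures receive chemicals for 48 h across an 8-point series peaking at 100 uM; expression comes from qRT-PCR.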

Read-out in assay [6]: Cyclin D1 (CCND1), CCND1 (gene 595)
As to the kind of experiment: LTEA_HepaRG_CCND1: Life Technologies and Expression Analysis (LTEA) Assay for Cyclin D1 (CCND1) using HepaRG (AID 2283451).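 On AC50: differentiated human HepaRG liver cells in serum-free induction medium; TaqMan qRT-PCR transcript level normalised to ACTB GAPDH and POLR2A housekeeping genes.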 The note with it: mRNA level, 48 h; actives raise or lower the signal. Put shortly:
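Expression change is measured by qRT-PCR in HepaRG cells after 48 h treatment across eight concentrations topping at 100 uM, with duplicate wells and DMSO (0.5%) serving as baseline for bidirectional fitting.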

Read-out in assay [7]: catalase (CAT), CAT (gene 847)
As to the kind of experiment: LTEA_HepaRG_CAT: Life Technologies and Expression Analysis (LTEA) Assay for catalase (CAT) using HepaRG (AID 2283452). Particulars: mRNA level, 48 h; actives raise or lower the signal. Put shortly:
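HepaRG cells in serum-free induction medium, 0.5% DMSO vehicle, exposed 48 h in duplicate over 8 half-log concentrations from 100 uM. CAT mRNA measured by qRT-PCR, normalized to ACTB, GAPDH, POLR2A; bidirectional fit versus DMSO.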

Read-out in assay [8]: flavin-containing dimethylaniline monooxygenases 3 (FMO3), FMO3 (gene 2328)
As to the kind of experiment: LTEA_HepaRG_FMO3: Life Technologies and Expression Analysis (LTEA) Assay for flavin-containing dimethylaniline monooxygenases 3 (FMO3) using HepaRG (AID 2283453).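 On AC50: differentiated human HepaRG liver cells in serum-free induction medium; FMO3 transcript by TaqMan qRT-PCR normalized to ACTB GAPDH and POLR2A.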 Particulars: mRNA level, 48 h; actives raise or lower the signal. Put shortly:
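HepaRG, 48 h exposure, 8-pt half-log series from 100 uM, 0.5% DMSO vehicle, duplicates; FMO3 transcript by Fluidigm TaqMan qRT-PCR, housekeeping-normalized; gain/loss fit vs DMSO.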

Read-out in assay [9]: Cytochrome P450 (CYP1A1), CYP1A1 (gene 1543)
As to the kind of experiment: LTEA_HepaRG_CYP1A1: Life Technologies and Expression Analysis (LTEA) Assay for Cytochrome P450 (CYP1A1) using HepaRG (AID 2283454). Particulars: mRNA level, 48 h; actives raise or lower the signal. Put shortly: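 Using HepaRG cultures with 0.5% DMSO as vehicle, eight-concentration exposures (max 100 uM) lasted 48 h. Transcript levels were measured by TaqMan qRT-PCR and normalized to ACTB, GAPDH and POLR2A.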

Read-out in assay [10]: CFLAR gene, CFLAR (gene 8837)
As to the kind of experiment: LTEA_HepaRG_CFLAR: Life Technologies and Expression Analysis (LTEA) Assay for CFLAR gene using HepaRG (AID 2283455). The note with it: mRNA level, 48 h; actives raise or lower the signal. Put shortly:
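Differentiated HepaRG cells in serum-free induction medium were exposed 48 h in duplicate to eight half-log concentrations up to 100 uM in 0.5% DMSO; mRNA measured by TaqMan qRT-PCR, normalized to ACTB, GAPDH, POLR2A; bidirectional fitting versus DMSO.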

Read-out in assay [11]: Forkhead box O1 (FOXO1), FOXO1 (gene 2308)
As to the kind of experiment: LTEA_HepaRG_FOXO1: Life Technologies and Expression Analysis (LTEA) Assay for Forkhead box O1 (FOXO1) using HepaRG (AID 2283456). The note with it: mRNA level, 48 h; actives raise or lower the signal. Put shortly: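 Differentiated HepaRG cells, in serum-free induction medium with 0.5% DMSO, exposed 48 h in duplicate to 8-point half-log series from 100 uM. FOXO1 mRNA measured by TaqMan qRT-PCR, normalized to ACTB, GAPDH, POLR2A; bidirectional fit versus DMSO.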

Chain of Fatty acid synthase (Homo sapiens) (P49327 whole entry, looked up): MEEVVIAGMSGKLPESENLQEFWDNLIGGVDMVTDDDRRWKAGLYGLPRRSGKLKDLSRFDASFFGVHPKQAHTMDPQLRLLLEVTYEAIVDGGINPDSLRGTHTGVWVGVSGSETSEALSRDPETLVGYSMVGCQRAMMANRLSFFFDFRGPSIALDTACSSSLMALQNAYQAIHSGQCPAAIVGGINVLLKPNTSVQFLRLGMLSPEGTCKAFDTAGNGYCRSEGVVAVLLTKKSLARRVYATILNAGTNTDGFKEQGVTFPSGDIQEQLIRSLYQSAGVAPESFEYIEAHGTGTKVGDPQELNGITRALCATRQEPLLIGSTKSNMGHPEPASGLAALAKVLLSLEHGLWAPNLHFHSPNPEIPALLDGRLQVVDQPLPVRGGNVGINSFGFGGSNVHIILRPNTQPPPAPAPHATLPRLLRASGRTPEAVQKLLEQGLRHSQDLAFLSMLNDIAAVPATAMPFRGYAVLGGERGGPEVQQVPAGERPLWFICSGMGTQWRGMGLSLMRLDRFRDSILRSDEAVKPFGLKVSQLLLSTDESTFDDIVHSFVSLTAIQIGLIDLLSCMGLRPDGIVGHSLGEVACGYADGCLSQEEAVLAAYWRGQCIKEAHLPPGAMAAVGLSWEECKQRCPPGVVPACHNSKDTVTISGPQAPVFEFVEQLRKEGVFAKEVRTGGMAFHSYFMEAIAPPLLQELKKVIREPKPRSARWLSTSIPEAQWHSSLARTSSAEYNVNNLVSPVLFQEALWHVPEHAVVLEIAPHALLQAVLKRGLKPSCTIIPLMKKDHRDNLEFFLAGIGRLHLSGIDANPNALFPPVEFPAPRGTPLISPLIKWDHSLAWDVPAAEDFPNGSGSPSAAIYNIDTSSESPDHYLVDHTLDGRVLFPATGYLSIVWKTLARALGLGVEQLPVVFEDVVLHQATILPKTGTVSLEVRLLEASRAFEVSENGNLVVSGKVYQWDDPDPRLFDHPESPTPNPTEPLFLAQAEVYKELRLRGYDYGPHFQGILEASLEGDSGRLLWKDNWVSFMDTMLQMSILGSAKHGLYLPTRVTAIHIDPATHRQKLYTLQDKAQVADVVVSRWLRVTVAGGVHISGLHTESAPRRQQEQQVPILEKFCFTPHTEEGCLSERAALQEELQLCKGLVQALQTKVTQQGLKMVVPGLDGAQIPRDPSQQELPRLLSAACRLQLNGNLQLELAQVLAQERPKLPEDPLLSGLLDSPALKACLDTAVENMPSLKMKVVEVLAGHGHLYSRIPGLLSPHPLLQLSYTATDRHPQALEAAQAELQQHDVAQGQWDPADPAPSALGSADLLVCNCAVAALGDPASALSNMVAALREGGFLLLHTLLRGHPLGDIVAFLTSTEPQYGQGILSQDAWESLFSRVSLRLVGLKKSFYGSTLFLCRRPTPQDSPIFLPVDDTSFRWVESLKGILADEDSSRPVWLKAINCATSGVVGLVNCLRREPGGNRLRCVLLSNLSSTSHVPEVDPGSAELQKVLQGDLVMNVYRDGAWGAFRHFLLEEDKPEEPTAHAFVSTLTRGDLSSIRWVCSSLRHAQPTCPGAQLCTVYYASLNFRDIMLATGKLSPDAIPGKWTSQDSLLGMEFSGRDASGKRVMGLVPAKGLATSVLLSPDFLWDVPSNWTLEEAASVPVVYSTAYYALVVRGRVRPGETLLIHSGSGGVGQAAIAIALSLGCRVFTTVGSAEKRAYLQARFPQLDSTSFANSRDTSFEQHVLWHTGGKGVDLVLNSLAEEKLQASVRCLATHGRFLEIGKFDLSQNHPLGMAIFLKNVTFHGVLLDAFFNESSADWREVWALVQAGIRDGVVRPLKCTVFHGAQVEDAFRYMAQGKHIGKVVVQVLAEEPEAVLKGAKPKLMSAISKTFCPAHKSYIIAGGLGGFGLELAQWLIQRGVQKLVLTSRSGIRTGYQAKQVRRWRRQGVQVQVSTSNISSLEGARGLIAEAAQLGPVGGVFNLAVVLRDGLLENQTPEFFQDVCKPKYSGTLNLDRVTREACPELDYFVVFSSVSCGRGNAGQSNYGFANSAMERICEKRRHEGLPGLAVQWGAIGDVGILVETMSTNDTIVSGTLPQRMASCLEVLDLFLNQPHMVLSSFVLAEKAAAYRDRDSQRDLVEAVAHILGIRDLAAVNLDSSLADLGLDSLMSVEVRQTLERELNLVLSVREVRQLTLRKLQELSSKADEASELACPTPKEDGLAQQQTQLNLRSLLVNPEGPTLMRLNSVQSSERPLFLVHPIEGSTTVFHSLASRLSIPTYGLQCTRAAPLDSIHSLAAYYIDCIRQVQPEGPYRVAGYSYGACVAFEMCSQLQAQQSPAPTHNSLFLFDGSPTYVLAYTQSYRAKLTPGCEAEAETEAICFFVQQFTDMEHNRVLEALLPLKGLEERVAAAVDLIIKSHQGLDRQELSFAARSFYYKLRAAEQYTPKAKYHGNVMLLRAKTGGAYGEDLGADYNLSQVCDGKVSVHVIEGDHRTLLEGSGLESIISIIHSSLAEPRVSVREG
Chain of Peroxisome proliferator-activated receptor gamma (Homo sapiens) (P37231 whole entry, looked up, the tested form may be a part): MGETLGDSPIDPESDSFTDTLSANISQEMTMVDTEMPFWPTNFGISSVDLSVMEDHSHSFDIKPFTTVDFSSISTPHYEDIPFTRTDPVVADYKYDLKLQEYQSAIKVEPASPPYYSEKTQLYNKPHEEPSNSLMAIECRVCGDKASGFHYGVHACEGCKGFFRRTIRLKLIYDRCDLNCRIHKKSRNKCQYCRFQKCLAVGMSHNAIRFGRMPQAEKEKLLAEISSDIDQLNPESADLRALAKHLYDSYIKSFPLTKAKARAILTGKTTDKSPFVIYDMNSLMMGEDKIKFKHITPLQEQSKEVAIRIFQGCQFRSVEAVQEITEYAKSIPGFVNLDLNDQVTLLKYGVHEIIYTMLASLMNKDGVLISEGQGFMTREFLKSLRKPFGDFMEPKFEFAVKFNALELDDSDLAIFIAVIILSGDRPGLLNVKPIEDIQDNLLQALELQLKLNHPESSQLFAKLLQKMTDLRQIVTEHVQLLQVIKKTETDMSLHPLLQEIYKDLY

On to `CC(C)(C)c1ccc(CSc2cnn(C(C)(C)C)c(=O)c2Cl)cc1`, for which the molecule was classed as inactive in assay [1], in assay [2], in assay [6] and in [10]. Besides, the AC50 in assay [3] is 1.9 µM (active); in assay [4], 24 µM (active); in assay [5] it was 2.3 µM (active); in assay [7] it was 1.85 µM (active); in assay [8], 2.68 µM (active); in assay [9] it was 14.2 µM (active). Also, in assay [11], the AC50 was 2.12 µM (active).
As to `N#Cc1nn(-c2c(Cl)cc(C(F)(F)F)cc2Cl)c(N)c1S(=O)C(F)(F)F` (stereo not drawn), the molecule was called inactive in assay [1] and in [2]. Besides, the AC50 in assay [3] is 61.2 µM (active); in [4] it was 58.1 µM (active); in assay [6], 83.4 µM (active); in assay [7] it was 29.5 µM (active); in assay [8] it was 54.9 µM (active); in assay [9], 14.9 µM (active). Further, the AC50 in assay [10] was 50.2 µM (active); in [11], 87.4 µM (active).
On to `COC(=O)C(C)Oc1ccc(Oc2ccc(Cl)cc2Cl)cc1` (stereo not drawn), for which the outcome in [1], in assay [2], in assay [3], in assay [4], in [6] and in assay [7] was inactive. Moreover, the molecule was called inactive in [8] and in assay [10]. Besides, the AC50 was 38.3 µM (active) in assay [9] and 13.7 µM (active) in assay [11].
`COC(=O)N(OC)c1ccccc1COc1ccn(-c2ccc(Cl)cc2)n1`: the molecule was classed as inactive in [1], in assay [2], in assay [4], in assay [6] and in assay [10]. For the same molecule, the AC50 is 78.3 µM (active) in assay [3]; 79 µM (active) in assay [5]; 68.4 µM (active) in [7]; 75.7 µM (active) in [8]; 13 µM (active) in [9]; 50 µM (active) in assay [11].
Turning to `C=CCC1=C(C)[C@@H](OC(=O)[C@@H]2[C@@H](C=C(C)C)C2(C)C)CC1=O`, the molecule was called inactive in [1], in assay [2], in assay [3], in [4], in assay [6] and in [7]. Besides, the call in assay [8], in [10] and in assay [11] was inactive. The concentration at half-maximal activity (AC50) in [9] is 63 µM (active).
Take `CC(C)C1(C)N=C(c2nc3ccccc3cc2C(=O)O)NC1=O` (stereo not drawn): the outcome in [1], in [2], in [3], in assay [4], in assay [6] and in [7] was inactive. The molecule was classed as inactive in assay [8], in assay [10] and in [11]. For the same molecule, the AC50 in [9] is 34.6 µM (active).
On to `CCCCOC(=O)c1ccccc1C(=O)OCCCC`, for which the molecule was classed as inactive in assay [1], in assay [2], in [3], in assay [4], in assay [5] and in assay [6]. In addition, the call in assay [7], in assay [8], in assay [9], in assay [10] and in assay [11] was inactive.
`CCCCC(CC)COC(=O)c1ccccc1C(=O)OCC(CC)CCCC` (stereo not drawn): the result in assay [1], in assay [2], in assay [3], in assay [4], in [6] and in assay [7] was inactive. Further, the outcome in [8], in assay [10] and in assay [11] was inactive. In addition, the AC50 in assay [9] was 34.4 µM (active).

What is called AC50 is the midpoint of the concentration-response curve, whichever way the signal moves.

Source of the values: PubChem BioAssay (EPA / NIEHS).
